Where a name gives a salt, the structure may show the parent alone.
Experiments:
Settings in all cases: 10 µM; exposure time 6 h
[1] = test system: Danio rerio larvae (5 dpf); experiment: difference in excitability vs DMSO (percentage points); higher = more excitable than DMSO
Procedure, shortened: (§1)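 Library compounds were tested at 10 µM final in 100 µL egg water on wild-type 5 dpf zebrafish larvae in 96-well plates for 6 h, with 48 larvae per compound. After 3 h, plates at 28.5 ℃ were imaged every 6 s during a 3-h run of moving lines and 100 ms, 400Hz tones. Behaviours were quantified by Z-LaP Tracker and reported as the compound mean less the vehicle control mean, in percentage points.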

[2] = test system: Danio rerio larvae (5 dpf); experiment: difference in startle response vs DMSO (percentage points); higher = stronger startle than DMSO
Procedure, shortened: as §1

[3] = test system: Danio rerio larvae (5 dpf); experiment: difference in activity during first hour vs DMSO (percentage points); higher = more activity than DMSO
Procedure, shortened: as §1

[4] = test system: Danio rerio larvae (5 dpf); experiment: difference in habituation to acoustic stimuli vs DMSO (percentage points); higher = more habituation than DMSO
Procedure, shortened: as §1

[5] = test system: Danio rerio larvae (5 dpf); experiment: difference in combined optomotor response to red, green and blue moving lines vs DMSO (percentage points); higher = stronger optomotor response than DMSO
Procedure, shortened: as §1

| Structure (SMILES) | difference in excitability [1] | difference in startle response [2] | difference in activity during first hour [3] | difference in habituation to acoustic stimuli [4] | difference [5] |
| --- | --- | --- | --- | --- | --- |
| Nc1ncn([C@@H]2O[C@H](CO)[C@@H](O)[C@H]2O)c(=O)n1 [5-Azacytidine] | 6.01 | -4.41 | -3.91 | -4.6 | 0.0811 |
| Cc1c(OCC(F)(F)F)ccnc1C[S+]([O-])c1nc2ccccc2[nH]1 (stereo not given) [Lansoprazole] | 8.61 | -2.87 | 1.57 | -2.95 | 6.61 |
| CC(C)(C)NC(=O)[C@H]1CC[C@H]2[C@@H]3CC[C@H]4NC(=O)C=C[C@]4(C)[C@H]3CC[C@]12C [Finasteride] | 11.1 | 3.35 | 10.8 | -0.24 | 9 |
| COc1ccc(CC2c3cc(OC)c(OC)cc3CC[N+]2(C)CCC(=O)OCCCCCOC(=O)CC[N+]2(C)CCc3cc(OC)c(OC)cc3C2Cc2ccc(OC)c(OC)c2)cc1OC (stereo not given) [Atracurium (besylate)] | 5.62 | -4.13 | -9.46 | -3.02 | -3.83 |
| CCCCN1C[C@H](O)[C@@H](O)[C@H](O)[C@H]1CO [N-Butyldeoxynojirimycin (hydrochloride)] | -7.96 | 4.45 | 16.1 | 5.5 | 4.55 |
| NC(=O)C(c1ccccc1)(c1ccccc1)[C@@H]1CCN(CCc2ccc3c(c2)CCO3)C1 [Darifenacin (hydrobromide)] | 15.5 | -9.95 | -4.6 | -3.27 | -6.74 |
| OCCN1C[C@H](O)[C@@H](O)[C@H](O)[C@H]1CO [Miglitol] | 8.03 | 3.24 | -0.913 | -2.04 | 8.24 |
| COC[C@H]1C[C@@H](c2nc(-c3ccc4c(c3)COc3cc5c(ccc6nc([C@@H]7CC[C@H](C)N7C(=O)[C@@H](NC(=O)OC)C(C)C)[nH]c65)cc3-4)c[nH]2)N(C(=O)[C@H](NC(=O)OC)c2ccccc2)C1 [Velpatasvir] | 10.1 | 2.08 | 2 | -1.59 | 0.589 |
| CN(C)CCC=C1c2ccccc2COc2ccccc21 [Doxepin (hydrochloride)] | 9.9 | -1.02 | 0.133 | 2.48 | 4.43 |
| CC(CN(C)C)CN1c2ccccc2CCc2ccccc21 (stereo not given) [Trimipramine (maleate)] | 12.5 | -3.72 | -0.632 | -5.79 | 0.935 |
| CC(C)(C)NCC(O)COc1cccc2c1CCC(=O)N2 (stereo not given) [Carteolol (hydrochloride)] | 4.97 | -3.33 | 6.77 | 1.1 | 4.95 |
| NC[C@@H]1O[C@@H](O[C@H]2[C@H](O)[C@@H](O[C@H]3O[C@H](CO)[C@@H](O)[C@H](N)[C@H]3O)[C@H](N)C[C@@H]2N)[C@@H](O)[C@H](O)[C@H]1O [Kanamycin A (sulfate)] | 8.55 | -4.02 | 4.22 | 3.45 | 4.39 |
| COc1cc(C(=O)NS(=O)(=O)c2ccccc2C)ccc1Cc1cn(C)c2ccc(NC(=O)OC3CCCC3)cc12 [Zafirlukast] | 3.02 | -0.95 | 17.6 | 4.84 | -0.091 |
| CC(C)NCC(O)COc1ccc(COCCOC(C)C)cc1 (stereo not given) [Bisoprolol (hemifumarate)] | 2.44 | 8.3 | 0.00157 | 3.42 | -3.86 |
| COc1ccc(S(=O)(=O)Nc2ccccc2CN(C)C/C=C/c2ccc(Cl)cc2)cc1 [KN-92 (hydrochloride)] | 7.68 | -0.787 | -17.8 | -4.48 | -1.81 |
| C[N+]1(C)CCC(OC(=O)C(O)(c2ccccc2)C2CCCC2)C1 (stereo not given) [Glycopyrrolate] | -0.597 | -8.53 | 7.84 | -7.11 | -2.89 |
| C[C@@H](NCCCc1cccc(C(F)(F)F)c1)c1cccc2ccccc12 [Cinacalcet (hydrochloride)] | -1.68 | 0.605 | 10.2 | -9.83 | -16.5 |
| O=C1Nc2ccc(Cl)cc2[C@@](C#CC2CC2)(C(F)(F)F)O1 [Efavirenz] | 10.7 | -10.7 | -17.8 | -12.8 | -17.4 |
| CC[C@H](C)C(=O)O[C@H]1C[C@@H](C)C=C2C=C[C@H](C)[C@H](CC[C@@H]3C[C@@H](O)CC(=O)O3)[C@H]21 [Lovastatin] | 9.79 | 2.77 | 7.75 | -0.0098 | 1.09 |
| COC(=O)C1=C(C)NC(C)=C(C(=O)OC(C)C)C1c1cccc2nonc12 (stereo not given) [Isradipine] | 11.7 | -10.9 | -0.814 | -7.82 | -17.2 |
| CC(C)C(=O)OCC(=O)[C@@]12O[C@H](C3CCCCC3)O[C@@H]1C[C@H]1[C@@H]3CCC4=CC(=O)C=C[C@]4(C)[C@H]3[C@@H](O)C[C@@]12C [Ciclesonide] | 9.7 | -3.59 | -7.9 | -5.49 | 9.17 |
| CCCNC(C)C(=O)Nc1c(C)csc1C(=O)OC (stereo not given) [Articaine (hydrochloride)] | 2.22 | -2.43 | 5.22 | 0.219 | -0.0299 |
| Cc1nc2n(c(=O)c1CCN1CCC(c3noc4cc(F)ccc34)CC1)CCCC2O (stereo not given) [Paliperidone] | 15.4 | 0.117 | 18.6 | 0.732 | 5.58 |

Source: the supplement of paper PMC10515830
